Activity calls are given as the source filed them. Unless noted, the rule behind the calls is not given here.
Tests used:
[1] = tested on: Wnt5a (protein binding on small-molecule microarray); experiment: Wnt5a binders on small-molecule microarray, primary screen, biophysical, 635/667 nm fluorescence (AID 1142); settings: 635 nm fluorescence, higher = more signal;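 note: fluorescence read at 667 nm with signal to noise per printed feature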
[2] = cell viability in Huh7 cells, primary screen, cytotoxicity control for HCV replication inhibitor project, CellTiter-Glo luminescence, basal, 48 h (AID 1143); settings: Huh7 HCV replicon, higher = more signal, called active from +8 up or from −8 down;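 note: Huh7 hepatoma cells carrying a hepatitis C replication reporter with no stimulus; test concentration not given here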
[3] = P. aeruginosa biofilm formation inhibitors, primary screen, PAO1 strain, BacTiter-Glo luminescence, LB-PBS (AID 1144); settings: 12 h, higher = more signal
[4] = CREB reporter modulators without forskolin, primary screen, cell-based, PC12, CRE-LacZ reporter, unstimulated (AID 1145); settings: no forskolin, luminescence, 4.5 h, higher = more signal, called active from +8 up or from −8 down
[5] = CREB reporter modulators under forskolin, primary screen, cell-based, PC12, CRE-LacZ reporter, forskolin-stimulated (AID 1146); settings: luminescence, 4.5 h, higher = more signal, called active from +8 up or from −8 down;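 note: PC12 cells with 6xCRE LacZ reporter stimulated by forskolin 10 µM; beta-galactosidase reporter signal reflecting CREB driven transcription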
[6] = target: Streptavidin (Streptomyces avidinii) (UniProt P22629); experiment: streptavidin binders on small-molecule microarray, primary screen, artefact control for SMM compound annotation, biophysical, 635/667 nm fluorescence (AID 1147); settings: streptavidin binding, higher = more signal;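 note: signal reflects streptavidin binding to arrayed compounds as a control protein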
Streptavidin (Streptomyces avidinii), sequence (P22629 whole entry, looked up): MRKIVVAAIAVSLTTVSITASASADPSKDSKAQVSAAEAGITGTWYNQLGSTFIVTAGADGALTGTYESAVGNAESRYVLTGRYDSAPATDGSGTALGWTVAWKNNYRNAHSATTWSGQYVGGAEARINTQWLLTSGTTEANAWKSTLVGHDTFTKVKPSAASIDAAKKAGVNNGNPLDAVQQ

[7] = small-molecule binders of probe aInhba, primary screen, biochemical, small-molecule microarray, 635/667 nm fluorescence (AID 1148); settings: higher = more signal;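 note: score merges 667nm spot fluorescence with signal-to-noise for antibody binding to printed compounds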
Torsin-1A (Homo sapiens) [8] = target: Torsin-1A (Homo sapiens) (UniProt O14656); experiment: torsin A binders from cell lysate, primary screen, small-molecule microarray, wild-type, 635/667 nm (AID 1149); settings: COS7 hTOR1A-WT lysate, 635 nm fluorescence, higher = more signal
Torsin-1A (Homo sapiens), sequence (O14656 whole entry, looked up): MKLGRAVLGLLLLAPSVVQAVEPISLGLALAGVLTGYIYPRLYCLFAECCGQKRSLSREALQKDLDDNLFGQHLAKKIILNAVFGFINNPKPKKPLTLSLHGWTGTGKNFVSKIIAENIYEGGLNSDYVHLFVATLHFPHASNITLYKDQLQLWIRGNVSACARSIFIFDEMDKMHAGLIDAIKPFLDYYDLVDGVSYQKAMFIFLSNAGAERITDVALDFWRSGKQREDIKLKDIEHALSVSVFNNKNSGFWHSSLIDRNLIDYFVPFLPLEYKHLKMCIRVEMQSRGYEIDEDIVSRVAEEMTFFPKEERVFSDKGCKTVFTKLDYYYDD

Torsin-1A (Homo sapiens) [9] = target: Torsin-1A (Homo sapiens) (UniProt O14656); experiment: small-molecule binders of mutant TOR1A in lysate, primary screen, cell lysate, small-molecule microarray, COS7 lysate, 635/667 nm fluorescence (AID 1150); settings: COS7 hTOR1A mutant lysate, 635 nm fluorescence, higher = more signal;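 note: score pools 667 nm emission and signal to noise measuring lysate protein binding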
[10] = tested on: Sonic hedgehog protein (Shh); experiment: small-molecule binders of Shh protein, primary screen, biochemical, small-molecule microarray, 635/667 nm fluorescence (AID 1151); settings: small-molecule microarray binding, 635 nm fluorescence; higher = more signal;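 note: Shh protein binding to compounds spotted on small-molecule microarray slides; score combines spot fluorescence intensity with signal-to-noise across triplicate slides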
[11] = E. coli DRC41 culture turbidity changes, primary screen, E. coli filamentation inducer project, strain DRC41, OD650, 48 h (AID 1152);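 note: E. coli MC1000 strain DRC41 lacking acrAB efflux pump and sulA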; settings: E. coli DRC41 (acrAB sulA), higher = more signal, called active from +8 up or from −8 down
[12] = small-molecule binders of probe aLefty1, primary screen, biochemical, small-molecule microarray, 635/667 nm fluorescence (AID 1153); settings: higher = more signal;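 note: score merges spot fluorescence with signal-to-noise ratio from the scanned slide images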
[13] = PSAC antagonists in infected red cells, primary screen, cell-based, P. falciparum Indochina, OD700, 1 h (AID 1154); settings: P. falciparum Indochina infected RBC osmotic lysis, higher = more signal, called active from +8 up or from −8 down
[14] = PSAC antagonists in infected red cells, primary screen, cell-based, P. falciparum Indochina, OD700, 2 h (AID 1155);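 note: lysis reports solute entry through the parasite surface anion channel PSAC; channel blockers reduce lysis of infected cells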; settings: P. falciparum Indochina infected erythrocytes, osmotic lysis OD700; higher = more signal, called active from +8 up or from −8 down
[15] = osmotic lysis modulators in infected erythrocytes, primary screen, PSAC antagonist project, cell-based, P. falciparum Indochina, OD700, 3 h (AID 1156); settings: higher = more signal, called active from +8 up or from −8 down
[16] = PSAC antagonists in infected red cells, primary screen, cell-based, P. falciparum Indochina, OD700, 18 h (AID 1157); settings: P. falciparum Indochina infected erythrocytes, osmotic lysis OD700, 18 h; higher = more signal, called active from +8 up or from −8 down
[17] = modulators of S6 phosphorylation in cells, primary screen, cell-based, A549, cytoblot, luminescence, serum-stimulated (AID 1158); settings: A549 phospho-S6 cytoblot, 5 h, higher = more signal;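 note: serum-stimulated A549 lung adenocarcinoma cells; signal is phosphorylated S6 detected by cytoblot immunostaining with HRP secondary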
[18] = target: NADPH oxidase 2 (Homo sapiens) (UniProt P04839); experiment: NOX2-dependent H2O2 signal modulators, primary screen, NOX inhibitor project, cell-based, HEK293-NOX2, PMA-stimulated, Amplex Red fluorescence (AID 1159); settings: 45 min, higher = more signal, called active from +8 up or from −8 down; note: test concentration not given here
NADPH oxidase 2 (Homo sapiens), sequence (P04839 whole entry, looked up): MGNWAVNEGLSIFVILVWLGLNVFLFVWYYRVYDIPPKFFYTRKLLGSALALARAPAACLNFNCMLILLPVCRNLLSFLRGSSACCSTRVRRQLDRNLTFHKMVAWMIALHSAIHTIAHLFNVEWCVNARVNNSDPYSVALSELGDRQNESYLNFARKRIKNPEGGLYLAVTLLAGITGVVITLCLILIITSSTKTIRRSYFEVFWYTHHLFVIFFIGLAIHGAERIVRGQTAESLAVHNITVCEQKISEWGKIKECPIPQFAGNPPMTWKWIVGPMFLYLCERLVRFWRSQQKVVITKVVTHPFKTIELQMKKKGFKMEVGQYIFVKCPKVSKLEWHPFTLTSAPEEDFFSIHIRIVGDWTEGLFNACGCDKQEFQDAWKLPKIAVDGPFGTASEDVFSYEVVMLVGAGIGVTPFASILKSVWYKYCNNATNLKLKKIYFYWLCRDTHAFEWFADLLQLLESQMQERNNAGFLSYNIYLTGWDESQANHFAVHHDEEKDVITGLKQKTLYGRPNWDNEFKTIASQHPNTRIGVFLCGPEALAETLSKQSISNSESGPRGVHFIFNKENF

[19] = target: NADPH oxidase 4 (Homo sapiens) (UniProt Q9NPH5); experiment: NOX4-dependent H2O2 signal modulators, primary screen, NOX inhibitor project, cell-based, HEK293-NOX4, tetracycline-induced, Amplex Red fluorescence (AID 1160); settings: 45 min, higher = more signal, called active from +8 up or from −8 down
NADPH oxidase 4 (Homo sapiens), sequence (Q9NPH5 whole entry, looked up): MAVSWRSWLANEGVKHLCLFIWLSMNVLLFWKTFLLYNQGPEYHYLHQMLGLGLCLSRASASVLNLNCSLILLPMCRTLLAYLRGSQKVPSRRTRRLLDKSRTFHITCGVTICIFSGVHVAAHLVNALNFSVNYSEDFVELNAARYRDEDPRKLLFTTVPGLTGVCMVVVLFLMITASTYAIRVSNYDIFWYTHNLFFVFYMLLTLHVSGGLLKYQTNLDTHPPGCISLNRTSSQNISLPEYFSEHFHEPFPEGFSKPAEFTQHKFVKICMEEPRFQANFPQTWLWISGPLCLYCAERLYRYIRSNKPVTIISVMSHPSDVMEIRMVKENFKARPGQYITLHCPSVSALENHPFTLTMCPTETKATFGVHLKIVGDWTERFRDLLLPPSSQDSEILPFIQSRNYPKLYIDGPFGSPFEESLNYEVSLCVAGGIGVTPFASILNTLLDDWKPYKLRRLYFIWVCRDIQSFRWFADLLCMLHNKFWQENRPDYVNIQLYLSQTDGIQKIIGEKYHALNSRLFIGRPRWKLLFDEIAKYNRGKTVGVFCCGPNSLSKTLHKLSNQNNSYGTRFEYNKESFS

[20] = target: NADPH oxidase 5 (Homo sapiens) (UniProt Q96PH1); experiment: NOX5-dependent H2O2 signal modulators, primary screen, NOX inhibitor project, cell-based, HEK293-NOX5, Amplex Red fluorescence (AID 1161); settings: HEK293-NOX5, ionomycin, 45 min, higher = more signal
NADPH oxidase 5 (Homo sapiens), sequence (Q96PH1 whole entry, looked up): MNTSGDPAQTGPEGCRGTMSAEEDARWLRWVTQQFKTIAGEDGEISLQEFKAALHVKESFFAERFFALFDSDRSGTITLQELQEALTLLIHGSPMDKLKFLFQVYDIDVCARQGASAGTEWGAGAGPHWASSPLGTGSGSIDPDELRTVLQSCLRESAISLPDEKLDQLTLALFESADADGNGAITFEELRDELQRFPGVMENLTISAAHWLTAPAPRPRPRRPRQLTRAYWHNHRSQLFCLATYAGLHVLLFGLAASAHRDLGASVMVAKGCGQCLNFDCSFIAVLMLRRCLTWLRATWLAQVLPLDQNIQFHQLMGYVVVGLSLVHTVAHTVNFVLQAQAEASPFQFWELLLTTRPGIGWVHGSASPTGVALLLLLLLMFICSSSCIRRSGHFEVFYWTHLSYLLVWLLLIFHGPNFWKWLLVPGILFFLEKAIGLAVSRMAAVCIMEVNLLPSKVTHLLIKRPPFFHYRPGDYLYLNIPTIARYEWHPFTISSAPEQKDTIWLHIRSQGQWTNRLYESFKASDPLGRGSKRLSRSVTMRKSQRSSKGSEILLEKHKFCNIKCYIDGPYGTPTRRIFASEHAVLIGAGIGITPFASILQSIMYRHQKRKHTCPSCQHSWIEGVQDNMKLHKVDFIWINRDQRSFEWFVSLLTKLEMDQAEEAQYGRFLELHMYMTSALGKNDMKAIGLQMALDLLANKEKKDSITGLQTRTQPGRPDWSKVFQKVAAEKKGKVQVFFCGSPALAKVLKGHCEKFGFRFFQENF

Row | SMILES | composite z-score [1] | z-score [2] | z-score [3] | z-score [4] | z-score [5] | composite z-score [6] | composite z-score [7] | composite z-score (Torsin-1A (Homo sapiens) [8]) | composite z-score (Torsin-1A (Homo sapiens) [9]) | composite z-score [10] | z-score [11] | composite z-score [12] | z-score [13] | z-score [14] | z-score [15] | z-score [16] | z-score [17] | z-score [18] | z-score [19] | z-score [20]
1 | CO[C@H]1O[C@H](CO)[C@@H](OC(=O)c2ccc(Br)cc2)[C@@H]2OC(=O)[C@H](Cc3ccccc3)C/C=C/C[C@@H](Cc3ccccc3)C(=O)O[C@@H]12 | 0.293 | -3.95 (inactive) | -1.16 (inactive) | -0.0017 (inactive) | -0.175 (inactive) | 0.088 | -0.263 | -0.295 | -0.0307 | 0.984 | 2.28 (inactive) | -0.715 | 2.36 (inactive) | -0.765 (inactive) | -1.53 (inactive) | -1.02 (inactive) | 1.92 | -4.18 (inactive) | -0.416 (inactive) | -1.82
2 | C=CCNC(=O)[C@@H]1[C@H]2C(=O)O[C@H](c3ccccc3)[C@H](c3ccccc3)N2[C@H](c2ccc(O)cc2)[C@@]12C(=O)N(C(=O)OCCOC)c1ccc(C#CCCO)cc12 | 0.905 | -0.2 (inactive) | 0.171 (inactive) | -0.337 (inactive) | 0.243 (inactive) | 0.945 | 0.198 | 0.463 | 0.235 | 2.07 | -0.181 (inactive) | 0.0911 | 2.22 (inactive) | 0.517 (inactive) | 0.0855 (inactive) | 0.121 (inactive) | 0.0918 | 0.982 (inactive) | 0.194 (inactive) | 1.06
3 | CN(C)CCCNC(=O)[C@@H]1c2ccccc2C(=O)N(C2CCCCC2)[C@H]1c1ccc(CO)cc1 | 0.76 | -0.395 (inactive) | -0.312 (inactive) | 1.24 (inactive) | -0.291 (inactive) | 0.139 | 0.271 | 0.567 | 1.03 | 1.81 | 0.196 (inactive) | 0.2 | 1.1 (inactive) | -0.541 (inactive) | 1.67 (inactive) | 0.253 (inactive) | 0.189 | 0.2 (inactive) | 0.197 (inactive) | -0.301
4 | CN1C(=O)C2C(C1=O)C1C=C(CCCO)C2C(c2cccs2)N1Cc1cc2c(cc1Br)OCO2 (stereo not given) | 0.418 | -1.8 (inactive) | 0.482 (inactive) | -0.374 (inactive) | -0.101 (inactive) | 2.27 | 0.233 | 1.5 | 1.95 | 0.162 | -0.139 (inactive) | -0.0587 | 25.1 (active) | 15.9 (active) | 0.0521 (inactive) | 1.58 (inactive) | 0.791 | 0.196 (inactive) | 0.0713 (inactive) | 0.741
5 | CN1C(=O)C2C=CC(C(O)c3ccc(F)cc3)N(NC(=O)OC(C)(C)C)C2C1=O (stereo not given) | 0.155 | -0.134 (inactive) | 0.193 (inactive) | 0.436 (inactive) | 0.84 (inactive) | 1.43 | 0.0705 | 0.0284 | -0.0455 | -0.761 | -1.73 (inactive) | 0.101 | -0.468 (inactive) | 0.477 (inactive) | 0.008 (inactive) | 0.901 (inactive) | -1.28 | -0.46 (inactive) | -0.56 (inactive) | -0.481
6 | O=C1N[C@@H](Cc2ccccc2)C(=O)N2[C@@H]1C[C@@H](C(=O)O)[C@H]2c1ccc(O)cc1 | 0.391 | -0.477 (inactive) | 0.106 (inactive) | 0.692 (inactive) | -0.789 (inactive) | 0.0885 | 0.25 | 0.574 | 0.533 | 2.02 | 1.13 (inactive) | 0.47 | 6.71 (inactive) | 1.04 (inactive) | -2.73 (inactive) | 0.595 (inactive) | -0.0505 | -6.08 (inactive) | -4.88 (inactive) | -2.63
7 | CN(C)CCCC[C@@H]1NC(=O)[C@@H]2C[C@H](C(=O)O)[C@H](c3cccc(OCCO)c3)N2C1=O | 0.471 | -0.37 (inactive) | -0.965 (inactive) | 1.11 (inactive) | 0.664 (inactive) | -0.634 | -0.258 | -0.0975 | -0.0752 | 0.212 | 0.408 (inactive) | -0.147 | 2.07 (inactive) | 0.2 (inactive) | -0.725 (inactive) | -0.0176 (inactive) | -0.564 | 1.11 (inactive) | 0.306 (inactive) | 1.18
8 | CN(C)C(=O)[C@@]1(Cc2ccccc2N=[N+]=[N-])N=C(c2ccc(OCCCO)cc2)O[C@H]1c1ccccc1 | 0.797 | -4.41 (inactive) | -1.63 (inactive) | 0.872 (inactive) | 0.361 (inactive) | 1.84 | 0.841 | 0.106 | 0.401 | -0.361 | -0.369 (inactive) | 0.465 | 25.7 (active) | 12.4 (active) | 2.85 (inactive) | 1.94 (inactive) | -0.482 | -3.93 (inactive) | 0.711 (inactive) | -2.45
9 | Cc1ccc([C@H]2C(C(=O)O)=C[C@@H](C(C)(C)C)N2S(=O)(=O)c2ccc(C)cc2)cc1 | 0.285 | -0.117 (inactive) | 0.62 (inactive) | -0.312 (inactive) | 0.134 (inactive) | 1.54 | 0.271 | 0.0948 | 0.465 | 0.347 | -1.18 (inactive) | 0.141 | 0.212 (inactive) | 0.934 (inactive) | -0.627 (inactive) | 0.585 (inactive) | -0.213 | 0.96 (inactive) | -2.84 (inactive) | -0.357

Source: PubChem BioAssay
